The values below come from PubChem BioAssay (EPA / NIEHS).

Values joined by “and” are separate entries in the source; they are usually repeats but may differ in a detail not shown here. Equal values may be shown once. The source holds several records for some structures; these can differ, active in one and inactive in another. Active and inactive are the calls of the source. The calls were made as follows: active = hit-call score of the fitted dose curve at least 0.9, where 1 is the maximum; inactive = score below 0.9.

The nature of experiment [1]: ATG_GLI_CIS: Attagene CIS-FACTORIAL HepG2 Assay for human Zinc Finger Protein GLI1 (AID 2282945). The conditions noted are these: HepG2, Attagene cis-factorial reporter mRNA, GLI element; actives raise or lower the signal. The method in brief: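 Bidirectional curve fits relative to DMSO, using reporter mRNA levels from RT-PCR plus capillary electrophoresis. Cells were HepG2 transiently carrying cis-regulated reporter constructs, harvested 24 h after dosing.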

Experiment [2] is described as follows: ATG_GRE_CIS: Attagene CIS-FACTORIAL HepG2 Assay for human Glucocorticoid Response Elements (GRE) (AID 2282947). The conditions noted are these: HepG2 GRE cis-reporter, Attagene multiplex mRNA; actives raise or lower the signal. In outline: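 Multiplexed cis-reporter mRNA induction, HepG2, 24 h post-dose. RT-PCR, FAM-labelled, HpaI-digested amplicons by CE. Bidirectional fit vs DMSO.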

A short description of experiment [3]: ATG_ISRE_CIS: Attagene CIS-FACTORIAL HepG2 Assay for human Interferon Regulatory Factor 1 (IRF1) binding to an Interferon-Stimulated Response Element (ISRE) (AID 2282948). The note with it: HepG2 ISRE cis-reporter (Attagene), mRNA transcription readout; actives raise or lower the signal. The method in brief:
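Signal reflects induction or loss of ISRE-linked reporter mRNA in transiently transfected HepG2 cells after a 24 h treatment, detected by fluorescent RT-PCR fragments on capillary electrophoresis and normalised to DMSO.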

Experiment [4] is described as follows: ATG_M_32_CIS: Attagene CIS-FACTORIAL HepG2 Assay for M32 Transcription Factor (Internal Marker) (AID 2282949).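 Also: background control marker of the multiplexed CIS panel rather than a real target.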 The conditions noted are these: HepG2 Attagene cis-factorial M32 reporter, mRNA; actives raise or lower the signal. The method in brief: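 Transient MRTU transfection of HepG2; 24 h compound treatment; TriZol RNA, oligo(dT) RT, reporter PCR, 6-FAM primer extension, HpaI cut, CE. Gain/loss of signal vs DMSO.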

The nature of experiment [5]: ATG_M_06_CIS: Attagene CIS-FACTORIAL HepG2 Assay for M06 Transcription Factor (Internal Marker) (AID 2282950). The conditions noted are these: HepG2 Attagene CIS-FACTORIAL M06 internal marker reporter; actives raise or lower the signal. In outline: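 Cells (HepG2, transiently carrying cis-driven reporter units) receive chemical for 24 h before RNA isolation. Reporter cDNA is PCR-amplified, FAM-labelled by primer extension, HpaI-digested and sized on a capillary analyser.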

Experiment [6] deals with Hypoxia-inducible factor 1-alpha (Homo sapiens) (UniProt Q16665). Kind of experiment: ATG_HIF1a_CIS: Attagene CIS-FACTORIAL HepG2 Assay for human Hypoxia Inducible Factor 1 (HIF1A) (AID 2282951). The note with it: HepG2 Attagene cis-factorial HIF1a reporter transcription; actives raise or lower the signal. The method in brief:
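HepG2 cells transiently transfected with multiplexed cis-promoter reporter units; reporter mRNA read 24 h after dosing by RT-PCR, 6-FAM primer-extension labelling, HpaI digestion and capillary electrophoresis. Bidirectional fit versus DMSO baseline.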

In experiment [7] the target is Hepatocyte nuclear factor 6 (Homo sapiens) (UniProt Q9UBC0). In words: ATG_HNF6_CIS: Attagene CIS-FACTORIAL HepG2 Assay for human Hepatocyte Nuclear Factor 6 (HNF6) (AID 2282952). The note with it: HepG2 Attagene cis-factorial HNF6 reporter transcription; actives raise or lower the signal. In outline:
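Readout: fluorescent reporter-transcript fragments resolved by capillary electrophoresis after RT-PCR, reflecting endogenous factor activity in transfected HepG2. Exposure 24 h. Gain or loss of signal fitted bidirectionally against DMSO.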

Experiment [8] can be described thus: ATG_MRE_CIS: Attagene CIS-FACTORIAL HepG2 Assay for human Metal Responsive Element (MRE) (AID 2282954). The note with it: HepG2 MRE cis-reporter transcription, Attagene multiplex; actives raise or lower the signal. The method in brief:
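Multiplexed cis-reporter assay in human HepG2 liver cells, 24 h incubation with test chemical. Reporter transcripts measured by RT-PCR and capillary electrophoresis; values from bidirectional curve fitting versus DMSO.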

Experiment [9] has as its target Paired box protein Pax-6 (Homo sapiens) (UniProt P26367). In words: ATG_Pax6_CIS: Attagene CIS-FACTORIAL HepG2 Assay for human Paired Box 6 (PAX6) (AID 2282956). The note with it: HepG2 CIS-FACTORIAL PAX6 reporter transcription, RNA readout; actives raise or lower the signal. The method in brief: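 Values derive from bidirectional curve fitting of reporter mRNA signal relative to DMSO. HepG2 cells bearing transfected cis-regulated MRTUs were exposed for 24 h; transcripts were read by RT-PCR and capillary electrophoresis.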

The nature of experiment [10]: ATG_PXRE_CIS: Attagene CIS-FACTORIAL HepG2 Assay for human Pregnane X Receptor Element (PXRE) (AID 2282957). The conditions noted are these: HepG2 Attagene CIS-FACTORIAL PXRE reporter, mRNA; actives raise or lower the signal. In outline: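 Read-out: fluorescence of reporter-specific RT-PCR products resolved by capillary electrophoresis, fitted bidirectionally relative to DMSO. Human HepG2 liver cells carried transfected cis-promoter reporter units and were exposed to chemicals for 24 h.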

Experiment [11] can be described thus: ATG_PPRE_CIS: Attagene CIS-FACTORIAL HepG2 Assay for human Peroxisome Proliferator-activated Response Element (PPRE) (AID 2282958). The note with it: HepG2 PPRE cis-element reporter, Attagene transcription factor profiling; actives raise or lower the signal. The method in brief: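 HepG2 cells transiently transfected with multiplexed cis-element reporter units measure endogenous transcription factor activity. After 24 h compound exposure, reporter mRNA is quantified by RT-PCR, 6-FAM labeling, HpaI digestion and capillary electrophoresis; bidirectional fits are made against DMSO baseline.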

Experiment [12] in a line: ATG_RORE_CIS: Attagene CIS-FACTORIAL HepG2 Assay for human RAR-related Orphan Receptor Element (RORE) (AID 2282959). The note with it: HepG2 Attagene cis-factorial RORE reporter, mRNA; actives raise or lower the signal. The method in brief:
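HepG2 cells transiently transfected with multiple cis-element reporter transcription units, exposed to chemical for 24 h. Reporter mRNA quantified by RT-PCR, 6-FAM primer-extension labeling, HpaI digestion and capillary electrophoresis; bidirectional fit versus DMSO baseline.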

A short description of experiment [13]: ATG_Sox_CIS: Attagene CIS-FACTORIAL HepG2 Assay for human SRY-box transcription factor (SOX) (AID 2282960). The conditions noted are these: HepG2 Attagene cis-factorial SOX reporter, mRNA; actives raise or lower the signal. The method in brief: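 HepG2 cells transiently transfected with cis-element-driven multiple reporter transcription units, dosed 24 h; reporter mRNA measured by RT-PCR, FAM labelling, HpaI digestion and capillary electrophoresis. Bidirectional fit versus DMSO baseline.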

Experiment [14] concerns the target Transcription factor Sp1 (Homo sapiens) (UniProt P08047). In words: ATG_Sp1_CIS: Attagene CIS-FACTORIAL HepG2 Assay for human Specificity Protein 1 (Sp1) (AID 2282961). The conditions noted are these: HepG2 Sp1 cis-reporter transcription, actives raise or lower the signal. In outline:
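HepG2 cells transiently transfected with multiple reporter transcription units driven by cis-regulatory elements; Sp1-responsive reporter mRNA measured 24 h after dosing by RT-PCR and capillary electrophoresis fluorescence, fitted bidirectionally against DMSO baseline.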

Experiment [15] is described as follows: ATG_SREBP_CIS: Attagene CIS-FACTORIAL HepG2 Assay for human Sterol Regulatory Element Binding (SREBP) (AID 2282962). The conditions noted are these: HepG2 Attagene cis-factorial SREBP reporter, mRNA; actives raise or lower the signal. The method in brief: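 Values derive from bidirectional curve fitting with DMSO as baseline. The underlying measurement is reporter mRNA from cis-element-regulated units in transiently transfected HepG2, quantified by RT-PCR and capillary electrophoresis after 24 h exposure.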

In experiment [16] the target is Signal transducer and activator of transcription 3 (Homo sapiens) (UniProt P40763). In words: ATG_STAT3_CIS: Attagene CIS-FACTORIAL HepG2 Assay for human Signal Transducer and Activator of Transcription 3 (STAT3) (AID 2282963). The note with it: HepG2, Attagene cis-factorial STAT3 reporter transcription; actives raise or lower the signal. The method in brief: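 Cis-factorial format: endogenous transcription factors in HepG2 drive transfected reporter units. After 24 h treatment, reporter RNA was reverse-transcribed, amplified, FAM-labelled and HpaI-digested before CE analysis; activity scored in both directions against DMSO.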

Experiment [17] is described as follows: ATG_TA_CIS: Attagene CIS-FACTORIAL HepG2 Assay for human TA Basal Promoter (AID 2282964). The conditions noted are these: HepG2 Attagene CIS-factorial TA basal promoter reporter; actives raise or lower the signal. In outline:
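Background internal-marker endpoint from a 52-component HepG2 cis-reporter panel. Cells treated 24 h; reporter transcripts quantified via RT-PCR and CE fluorescence against DMSO baseline.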

Experiment [18] has as its target Heat shock factor protein 1 (Homo sapiens) (UniProt Q00613). In words: ATG_HSE_CIS: Attagene CIS-FACTORIAL HepG2 Assay for human Heat Shock Transcription Factor 1 (HSE) (AID 2282953). The conditions noted are these: HepG2 HSE cis-reporter, Attagene RNA transcription; actives raise or lower the signal. The method in brief: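 Liver-derived HepG2 cells carry transiently introduced multiple reporter units governed by cis promoters. Reporter RNA measured 24 h post-dose through reverse transcription, PCR amplification, fluorescent labelling and capillary electrophoresis, normalised to DMSO.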

Hepatocyte nuclear factor 6 (Homo sapiens), sequence (Q9UBC0 whole entry, looked up, the tested form may be a part): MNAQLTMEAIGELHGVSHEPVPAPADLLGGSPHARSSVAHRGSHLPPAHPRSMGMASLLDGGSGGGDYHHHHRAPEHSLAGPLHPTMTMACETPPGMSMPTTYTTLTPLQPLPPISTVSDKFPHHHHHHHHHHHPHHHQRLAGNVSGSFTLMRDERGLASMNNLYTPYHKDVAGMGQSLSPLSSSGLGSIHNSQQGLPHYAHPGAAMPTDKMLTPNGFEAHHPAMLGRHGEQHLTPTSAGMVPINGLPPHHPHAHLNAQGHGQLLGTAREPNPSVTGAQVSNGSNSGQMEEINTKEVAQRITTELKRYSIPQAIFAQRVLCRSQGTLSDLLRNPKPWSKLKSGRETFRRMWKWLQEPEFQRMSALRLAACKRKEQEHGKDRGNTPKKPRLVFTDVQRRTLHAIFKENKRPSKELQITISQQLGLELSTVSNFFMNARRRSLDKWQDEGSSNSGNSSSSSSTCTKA
Transcription factor Sp1 (Homo sapiens), sequence (P08047 whole entry, looked up): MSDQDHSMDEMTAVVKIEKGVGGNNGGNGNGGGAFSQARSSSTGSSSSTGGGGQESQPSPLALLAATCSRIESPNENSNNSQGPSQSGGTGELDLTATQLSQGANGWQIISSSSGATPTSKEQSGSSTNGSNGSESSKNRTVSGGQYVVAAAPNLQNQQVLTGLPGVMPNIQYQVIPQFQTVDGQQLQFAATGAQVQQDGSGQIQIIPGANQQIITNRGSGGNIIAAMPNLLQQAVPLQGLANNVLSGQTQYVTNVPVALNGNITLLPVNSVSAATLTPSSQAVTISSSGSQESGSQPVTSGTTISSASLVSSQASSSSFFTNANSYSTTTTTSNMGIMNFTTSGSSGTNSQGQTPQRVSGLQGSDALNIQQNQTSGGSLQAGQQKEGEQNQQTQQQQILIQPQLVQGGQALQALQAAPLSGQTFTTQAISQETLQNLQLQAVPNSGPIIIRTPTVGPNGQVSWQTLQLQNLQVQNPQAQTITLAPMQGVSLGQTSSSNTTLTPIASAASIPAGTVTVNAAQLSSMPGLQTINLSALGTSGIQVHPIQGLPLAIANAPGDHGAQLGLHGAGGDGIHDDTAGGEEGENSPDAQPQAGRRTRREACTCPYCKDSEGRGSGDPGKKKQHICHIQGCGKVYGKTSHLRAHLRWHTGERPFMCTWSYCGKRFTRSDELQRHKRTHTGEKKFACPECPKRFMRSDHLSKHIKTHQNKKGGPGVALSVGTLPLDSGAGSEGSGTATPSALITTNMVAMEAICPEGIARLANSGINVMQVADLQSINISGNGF
Hypoxia-inducible factor 1-alpha (Homo sapiens), sequence (Q16665 whole entry, looked up): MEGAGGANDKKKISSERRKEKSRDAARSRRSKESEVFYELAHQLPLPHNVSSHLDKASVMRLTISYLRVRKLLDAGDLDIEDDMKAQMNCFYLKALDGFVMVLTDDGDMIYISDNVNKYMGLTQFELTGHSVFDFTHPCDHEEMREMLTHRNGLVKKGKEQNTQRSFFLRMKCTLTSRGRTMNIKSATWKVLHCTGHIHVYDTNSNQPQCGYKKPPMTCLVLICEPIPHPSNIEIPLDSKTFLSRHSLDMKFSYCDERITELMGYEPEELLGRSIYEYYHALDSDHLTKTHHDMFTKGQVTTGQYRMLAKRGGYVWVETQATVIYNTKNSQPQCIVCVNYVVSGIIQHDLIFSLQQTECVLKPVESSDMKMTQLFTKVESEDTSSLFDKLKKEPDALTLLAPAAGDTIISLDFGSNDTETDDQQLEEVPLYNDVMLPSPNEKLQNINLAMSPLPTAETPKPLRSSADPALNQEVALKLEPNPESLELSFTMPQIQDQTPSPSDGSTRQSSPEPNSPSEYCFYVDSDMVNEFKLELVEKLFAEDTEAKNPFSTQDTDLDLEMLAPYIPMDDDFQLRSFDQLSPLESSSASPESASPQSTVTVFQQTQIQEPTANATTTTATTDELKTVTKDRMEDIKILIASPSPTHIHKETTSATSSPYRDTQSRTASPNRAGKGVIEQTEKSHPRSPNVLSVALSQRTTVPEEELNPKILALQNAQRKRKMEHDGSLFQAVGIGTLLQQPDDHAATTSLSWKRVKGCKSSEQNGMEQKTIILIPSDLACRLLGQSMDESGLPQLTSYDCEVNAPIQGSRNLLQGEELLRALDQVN
Paired box protein Pax-6 (Homo sapiens), sequence (P26367 whole entry, looked up): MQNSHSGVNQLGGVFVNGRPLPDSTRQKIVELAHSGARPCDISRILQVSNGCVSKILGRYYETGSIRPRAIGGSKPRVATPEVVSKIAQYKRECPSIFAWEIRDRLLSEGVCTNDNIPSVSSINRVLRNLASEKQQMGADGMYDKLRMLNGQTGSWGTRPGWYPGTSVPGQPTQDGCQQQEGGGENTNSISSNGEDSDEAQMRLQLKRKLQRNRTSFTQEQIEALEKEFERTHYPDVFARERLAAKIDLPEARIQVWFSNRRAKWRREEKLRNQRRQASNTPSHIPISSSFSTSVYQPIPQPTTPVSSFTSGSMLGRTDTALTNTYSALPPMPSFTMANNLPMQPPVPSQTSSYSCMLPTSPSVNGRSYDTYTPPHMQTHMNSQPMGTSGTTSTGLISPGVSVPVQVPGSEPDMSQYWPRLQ
Signal transducer and activator of transcription 3 (Homo sapiens), sequence (P40763 whole entry, looked up): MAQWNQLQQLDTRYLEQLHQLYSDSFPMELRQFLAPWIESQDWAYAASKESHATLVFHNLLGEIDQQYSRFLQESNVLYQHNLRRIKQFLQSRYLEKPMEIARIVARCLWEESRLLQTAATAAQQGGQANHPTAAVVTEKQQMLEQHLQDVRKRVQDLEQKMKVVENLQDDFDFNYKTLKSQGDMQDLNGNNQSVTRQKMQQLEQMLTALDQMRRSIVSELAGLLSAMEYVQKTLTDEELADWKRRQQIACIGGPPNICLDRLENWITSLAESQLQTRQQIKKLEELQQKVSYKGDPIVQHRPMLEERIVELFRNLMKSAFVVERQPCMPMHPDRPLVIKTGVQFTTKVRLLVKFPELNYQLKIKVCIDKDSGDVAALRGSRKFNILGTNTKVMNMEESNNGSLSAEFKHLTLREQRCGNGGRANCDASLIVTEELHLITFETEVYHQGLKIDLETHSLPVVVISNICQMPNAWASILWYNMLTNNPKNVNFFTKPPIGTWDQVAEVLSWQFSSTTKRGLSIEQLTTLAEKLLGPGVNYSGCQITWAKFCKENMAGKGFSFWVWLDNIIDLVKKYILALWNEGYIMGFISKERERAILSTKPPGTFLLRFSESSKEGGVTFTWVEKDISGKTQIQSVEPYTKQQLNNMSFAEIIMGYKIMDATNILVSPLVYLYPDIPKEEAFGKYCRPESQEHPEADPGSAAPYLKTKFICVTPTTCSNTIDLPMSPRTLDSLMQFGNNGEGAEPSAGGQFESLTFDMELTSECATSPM
Heat shock factor protein 1 (Homo sapiens), sequence (Q00613 whole entry, looked up): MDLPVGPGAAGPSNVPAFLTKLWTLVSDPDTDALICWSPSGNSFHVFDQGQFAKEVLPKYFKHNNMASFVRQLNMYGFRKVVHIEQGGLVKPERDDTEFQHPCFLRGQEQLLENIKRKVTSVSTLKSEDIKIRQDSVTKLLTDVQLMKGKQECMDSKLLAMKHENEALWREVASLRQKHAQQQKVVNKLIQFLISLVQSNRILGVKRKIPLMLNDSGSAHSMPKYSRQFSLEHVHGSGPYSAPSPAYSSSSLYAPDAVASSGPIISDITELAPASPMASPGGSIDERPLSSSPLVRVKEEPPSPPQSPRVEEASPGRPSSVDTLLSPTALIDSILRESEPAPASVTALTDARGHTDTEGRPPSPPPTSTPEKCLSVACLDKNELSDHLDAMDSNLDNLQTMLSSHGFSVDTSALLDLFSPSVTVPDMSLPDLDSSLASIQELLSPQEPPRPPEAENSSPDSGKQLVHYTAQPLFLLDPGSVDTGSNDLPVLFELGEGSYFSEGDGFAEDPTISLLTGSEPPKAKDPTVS

In general, AC50 refers to the midpoint of the concentration-response curve, whichever way the signal moves. Take `C/C=C(\C)C(=O)OC/C=C(\C)CCC=C(C)C`: the compound was called inactive in experiment [1], in [2], in experiment [3], in experiment [4], in experiment [5] and in experiment [6]. In addition, the call in [7], in experiment [8], in experiment [9], in experiment [10], in experiment [12] and in experiment [13] was inactive. Besides, the call in experiment [14], in [16] and in experiment [17] was inactive. Besides, the AC50 was 39.6 µM (active) in [11] and 61.3 µM (active) in experiment [15].
For `CC(C)Cc1ccccc1`, the result in [1], in [2], in experiment [3], in experiment [4], in [5] and in [6] was inactive. Moreover, the outcome in [18], in [8], in experiment [9], in [10], in experiment [12] and in experiment [13] was inactive. Also, the compound was called inactive in [14], in [15], in experiment [16] and in experiment [17].
On to `CC/C(=C(\c1ccccc1)c1ccc(OCCN(C)C)cc1)c1ccccc1`, for which the compound was classed as inactive in experiment [1], in experiment [2], in [3], in experiment [4], in experiment [5] and in [6]. Moreover, the compound was classed as inactive in [7], in [18], in experiment [8], in experiment [11], in experiment [12] and in experiment [13]. Moreover, the result in experiment [14], in experiment [15], in [16] and in experiment [17] was inactive. The AC50 in experiment [15] is 5.24 µM (active) and 3.71 µM (active).
Consider `O=S1(=O)CC=CC1`, for which the call in [1], in experiment [2], in experiment [3], in [4], in [5] and in experiment [6] was inactive. The call in [18], in experiment [8], in experiment [9], in [10], in [11] and in experiment [12] was inactive. In addition, the compound was called inactive in experiment [13], in experiment [14], in [15], in experiment [16] and in experiment [17].
